A selection: hits, their analogues and other compounds. The true share with any hit is near 1.5%.
Bcl-xL primary: Bcl-xL (human) inhibition. GST-Bcl-xL / FITC-Bim BH3 peptide fluorescence polarization. 0.7% of 320,000 active. AID 2129. inhibition, % at 10.9 µM. Q07817;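 active = inhibition above the mean of all tested compounds plus 3 SD, cutoff set per campaign, cut at about 30% in these data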;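 also: 0% = DMSO wells and 100% = unlabeled Bim-BH3 peptide competitor; inhibitors lower millipolarization by displacing the labeled peptide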
EBV gp42 inh: EBV gp42 inhibition. Q1HVG2. Fluorescence polarization binding assay, mP read-out. inhibition, % (tested at 21.74 µM). 0.42% of 220,000 active. AID 1085; in the data active = inhibition above about 50%
Target sequence (Q1HVG2 whole entry, looked up): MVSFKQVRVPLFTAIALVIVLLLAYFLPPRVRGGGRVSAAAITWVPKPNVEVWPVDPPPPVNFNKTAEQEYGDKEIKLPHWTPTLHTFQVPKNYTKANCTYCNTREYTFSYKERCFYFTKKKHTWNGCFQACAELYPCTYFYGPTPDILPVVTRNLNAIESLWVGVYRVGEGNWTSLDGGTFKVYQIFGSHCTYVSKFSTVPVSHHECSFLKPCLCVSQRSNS
MEX-5 binding: C. elegans MEX-5 TCR-2 RNA binding activity; Q9XUB2; 0.38% of 300,000 active; activity score (negative = inhibition of binding), % at 10 µM; MEX-5/FITC-TCR2 RNA binding, fluorescence polarization; stronger effect = lower value;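 active = inhibition past about -25% in most replicates, and total fluorescence under double the plate's negative control median, limit read from the data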;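 also: 0% = DMSO and -100% = 5 µM competing unlabeled TCR2 RNA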
E coli Lon inh: E. coli protease La inhibition. inhibition, % at 7.94 µM. purified E. coli Lon protease, fluorescence polarization. 0.42% of 360,000 active; in the data active = inhibition above about 13%, passing the limit was not always enough;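 also: 0% = enzyme with probe and DMSO and 100% = no enzyme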
GLD-1 RNA inh: GLD-1-TGE RNA interaction inhibition (C. elegans). Q17339. purified GLD-1 + fluorescein TGE RNA, fluorescence polarization. inhibition, % at 5.96 µM. 0.44% of 320,000 active;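 active = percent inhibition above a per-plate cutoff, the plate mean of test compounds plus 3 SD, cut at about 30% in these data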;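 also: 0% = DMSO wells with GLD-1 and probe and 100% = wells lacking GLD-1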
MCL1 BIM primary: inhibitors of human MCL1 binding to BIM-BH3 peptide. inhibition, % at 10.9 µM. 0.68% of 320,000 active. GST-MCL1 / FITC-Bim-BH3 fluorescence polarization. Q07820;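 active = inhibition above the mean inhibition of all tested compounds plus 3 SD, set per campaign, cut at about 40% in these data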;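 also: 0% = DMSO wells and 100% = unlabeled Bim-BH3 peptide control; higher means more loss of mP so more displacement of Bim peptide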
Target sequence (Q07820 whole entry, looked up): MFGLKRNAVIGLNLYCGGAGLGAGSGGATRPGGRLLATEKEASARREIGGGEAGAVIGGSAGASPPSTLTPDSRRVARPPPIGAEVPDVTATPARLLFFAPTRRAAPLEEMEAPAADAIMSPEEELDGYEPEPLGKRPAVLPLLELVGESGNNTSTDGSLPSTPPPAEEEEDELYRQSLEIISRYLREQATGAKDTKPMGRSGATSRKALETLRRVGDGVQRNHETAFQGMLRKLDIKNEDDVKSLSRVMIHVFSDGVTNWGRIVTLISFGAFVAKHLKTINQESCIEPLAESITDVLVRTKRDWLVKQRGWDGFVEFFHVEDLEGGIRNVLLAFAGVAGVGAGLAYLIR
E coli Lon conf: E. coli Lon inhibition confirmation. shares compounds with E coli Lon inh. purified E. coli Lon, fluorescence polarization. inhibition, % at 7.94 µM. 31% of 1,400 active. AID 602230; in the data active = inhibition above about 16%;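 also: 0% = enzyme with probe and DMSO and 100% = no enzyme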
The depositor's hits bear a star; ? = inconclusive; nt = no result shown; + = active, no number.

SMILES	Bcl-xL primary	EBV gp42 inh	MEX-5 binding	E coli Lon inh	GLD-1 RNA inh	MCL1 BIM primary	E coli Lon conf
COC(=O)CN(c1ccc2c(c1)OCO2)S(C)(=O)=O	1	5	-1	17*	8	1	7
O=C(O)c1ccc(N=C2NC(=O)C(CO)(CO)S2)cc1	5	nt	0	-1	0	9	nt
Nc1ccc2c(c1)-c1ccccc1S(=O)(=O)N2	29	-15	-41*	17*	19	38	-13
O=C(c1cnccn1)N1CCN(S(=O)(=O)c2ccc3ccccc3c2)CC1	-7	-14	2	20*	-5	-11	1
O=C(CC1Nc2ccccc2NC1=O)NCCc1ccccc1 (stereo unspecified)	9	2	3	3	-4	4	nt
O=S(=O)(c1ccccc1)N1CCN(Cc2ccccc2)c2ccccc21	nt	nt	nt	34*	nt	nt	-1
Cc1ccc(C2=NN(C(=O)CCCC(=O)O)C(c3ccco3)C2)cc1 (stereo unspecified)	7	3	0	19*	-1	1	-4
CC(C)c1ccc(C(=O)N2CCCCC2c2cc(C(=O)NCc3cccnc3)no2)cc1 (stereo unspecified)	nt	nt	nt	0	nt	nt	nt
O=C(O)c1cccc(N2C(=O)C3C4C=CC(C4=C(c4ccccc4)c4ccccc4)C3C2=O)c1 (stereo unspecified)	9	4	-1	-6	-4	4	nt
O=C(CN(C(=O)Cn1nnc(-c2ccc(F)cc2)n1)c1ccc(F)cc1)NC1CCCC1	3	nt	0	18*	8	-3	1
CC(C)CN(C(=O)Cn1c(Cl)nc2c1c(=O)n(C)c(=O)n2C)C1CCS(=O)(=O)C1 (stereo unspecified)	3	nt	-2	16*	4	-1	0
COc1ccc(CN(C)C(=O)CCNS(=O)(=O)c2ccccc2)c(OC)c1	nt	nt	nt	-4	nt	nt	nt
O=C(O)CSc1ccn(Cc2ccccc2)c1	nt	nt	nt	-5	nt	nt	nt
CCOc1ccccc1/C=N/NC(=O)c1cc(C(C)C)[nH]n1	-2	nt	0	-7	-1	-4	nt
Cc1cccc(C)c1NC(=O)C1CCN(S(C)(=O)=O)CC1	7	nt	3	40*	0	2	5
CCCC#Cc1cnc2c(c1)C(=O)N([C@H](C)CO)C[C@H](C)[C@@H](CN(C)C(=O)CCN1CCCCC1)O2	nt	nt	nt	-4	nt	nt	nt
COc1ccc(-n2ccnc2SCC(=O)NCc2ccco2)c(OC)c1	-1	-10	-2	-6	3	3	nt
CN1C=CC=C/C1=C1/N=C(c2ccccc2)OC1=O	7	0	2	1	-3	3	nt
COC1=CC(=NCl)C=CC1=NCl	nt	nt	nt	45*	nt	nt	39*
CC(=O)c1ccc2c(c1)C1C=CCC1C(C(=O)O)N2 (stereo unspecified)	nt	-5	nt	38*	nt	nt	22*
CCOC(=O)C1(Cc2cccc(Cl)c2)CCCN(C(=O)CN2C(=O)CSC2=O)C1 (stereo unspecified)	-2	nt	0	-3	1	10	nt
CN(C)S(=O)(=O)N(CC(=O)Nc1ccc(S(=O)(=O)N2CCCC2)cc1)c1ccccc1	5	nt	2	0	8	7	nt
CCN1C(=O)/C(=C2\SC(=S)N(CC3CCCO3)C2=O)c2ccccc21 (stereo unspecified)	nt	-19	nt	nt	nt	nt	nt
CC(=O)NC(c1ccc2ccccc2c1)c1ccc2cccnc2c1O (stereo unspecified)	14	nt	-4	-6	-2	17	nt
COc1ccc(NC(=O)CS(=O)(=O)Cc2ccccc2)c([N+](=O)[O-])c1	1	nt	3	-7	3	2	nt
SMILES	Bcl-xL primary	EBV gp42 inh	MEX-5 binding	E coli Lon inh	GLD-1 RNA inh	MCL1 BIM primary	E coli Lon conf
Fc1ccc(CN2CC[C@H]3C=CCc4cccc(c43)C2)cc1	9	nt	nt	30*	0	11	-9
CN(CC(=O)Nc1ccccc1Cl)C1CCCCC1	8	nt	-1	13	-2	3	nt
COc1cccc(OC)c1C(=O)Nc1ccc(NC(=O)c2ccco2)cc1	4	3	-1	-7	-6	2	nt
O=C(CCC1CCCC1)NC1CCCCC1	-1	-15	2	15*	-7	-6	-1
CN(C)CCN(C(=O)c1ccc2ccccc2c1)c1nc2c(F)cccc2s1	5	nt	-1	2	9	5	nt
COc1ccc(N=C2NC(=O)/C(=C/c3ccco3)S2)cc1	1	-7	1	-12	-8	4	nt
CC(C)CC(NC(=O)OC(C)(C)C)C(=O)O (stereo unspecified)	5	2	-2	19*	3	-3	-6
CCOc1ccc(Br)cc1S(=O)(=O)NC(=O)c1ccccc1	3	-5	?	2	3	5	nt
CC(C)[C@H](NC(=O)OCc1ccccc1)C(=O)NC(C=O)Cc1ccccc1 (stereo partly specified)	3	nt	nt	55*	1	3	59*
CCC1(O)CCCC2C3CCC4CC(=O)CCC4(C)C3C(=O)CC21C (stereo unspecified)	nt	nt	nt	-12	nt	nt	nt
CCN1CCN(C(=O)CSCc2nc(-c3ccc(OC)c(OC)c3)oc2C)CC1	4	-29	-2	15*	0	4	7
N#C/C(=C\C=C\c1ccccc1[N+](=O)[O-])C(=O)NC1CCCCC1	5	-15	5	-4	-3	5	nt
COc1ccc(C(C)=O)cc1CSc1nnc(-c2ccncc2)o1	1	nt	3	93*	-5	2	-22
Cc1ccc2c(c1)c(N=Nc1cccc(C(=O)O)c1)c(O)n2C	1	-4	-8	0	-6	-8	nt
COc1cccc2c1C(=O)c1c(O)c3c(c(O)c1C2=O)CC(O)(C(=O)CO)CC3OC1CC(N(C)C)C(O)C(C)O1 (stereo unspecified)	nt	nt	nt	+	nt	nt	+
O=C(NNc1c2ccccc2nc2ccccc12)C12CC3CC(CC(C3)C1)C2	5	-5	0	11	-5	3	nt
CN(C)CCP(=O)(c1ccccc1)c1ccccc1	5	-10	2	-4	0	0	nt
O=C1c2ccccc2C(c2nnnn2Cc2ccccc2)N1Cc1cccnc1 (stereo unspecified)	nt	nt	nt	2	nt	nt	nt
Cc1[nH]c(=O)[nH]c(=O)c1S(=O)(=O)N1CCN(c2ccccc2F)CC1	4	61*	-1	44*	5	1	4
C/C(=C\c1ccccc1)C(=O)Nc1ccc(S(=O)(=O)Nc2ncccn2)cc1	3	7	0	22*	3	4	-18
O=C(COC(=O)c1nc(Cl)ccc1Cl)Nc1ncc(Cl)cc1Cl	12	nt	-8	77*	8	3	-7
C=CCOc1ccccc1CNc1ccc2[nH]c(=O)[nH]c2c1	7	0	-1	25*	-3	1	-3
COc1ccccc1NC(=O)c1ccc(-c2nn(C)c(=O)c3ccccc23)cc1	6	-29	-1	-6	0	-2	nt

Screening data from PubChem BioAssay.
